Screening data from PubChem.
A selection: hits, their analogues and other compounds. The true share with any hit is near 2.5%.
Pol iota inh: blocks human DNA polymerase iota activity | Pol iota fluorescent replication assay, 10 min | Potency, µM (top dose mostly 115 µM), inactives show at the top dose activity, negative = inhibition, hits mostly inhibitors | 1% of 390,000 active; note: potency is the fitted concentration of half-maximal effect
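Pol iota at 10 nM preincubated 15 min with compounds at room temperature; reaction started with fluorescent substrate, 50 nM final. Fluorescence read kinetically at 0 and 10 min; buffer-only wells as negative control.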
POLB inh: DNA polymerase beta (human) inhibition | P06746 | Pol beta primer extension/strand displacement, fluorescence kinetic | Potency, µM (doses to about 114 µM), for the others: at the highest dose activity change, negative = inhibition, hits mostly inhibitors | 1.3% of 340,000 active | AID 485314; note: potency is the fitted concentration of half-maximal effect; % is set by controls: 0 for no effect and ±100 for the full control effect
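10 nM enzyme + cpd, 15 min RT; start with substrate 50 nM final; read 0 min and after 10 min RT. Corrected, normalized data; 4-parameter Hill curve fit.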
L3MBTL1 inh: blocks human L3MBTL1; AlphaScreen L3MBTL1–H3K9me1 peptide binding; Potency, µM (highest dose often 57.1 µM), without a hit: at the highest dose activity, negative = inhibition, most hits filed as inhibitors; 0.66% of 230,000 active; AID 485360; note: potency is the fitted concentration of half-maximal effect; % is set by controls: 0 for no effect and ±100 for the full control effect; nearly all actives have a fitted effect of over 60% in size
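L3MBTL1 50 nM + b-AHA-H3(1-15)K9me1 75 nM, 30 min RT; compound added, 30 min RT; streptavidin donor/Ni-chelate acceptor beads 10 ug/mL each final, 30 min RT dark; AlphaScreen read.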
Pol eta inh-1: inhibitors of human DNA polymerase eta; Q9Y253; recombinant Pol eta, fluorescent DNA replication assay; Potency, µM (doses to about 114 µM), without a hit: top-dose activity change, negative = inhibition, hits mostly inhibitors; 1.2% of 390,000 active; AID 588591; note: potency is the fitted concentration of half-maximal effect; % is set by controls: 0 for no effect and ±100 for the full control effect
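Pol eta at 10 nM preincubated with compounds 15 min at room temperature; reaction started with fluorescent substrate (50 nM final) and read kinetically at 0 and 10 min.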
Pol kappa inh-1: DNA polymerase kappa (human) inhibition; purified Pol kappa, fluorescent DNA synthesis assay, 10 min; 0.53% of 400,000 active; Potency, µM (doses to about 107 µM), for the others: top-dose activity, negative = inhibition, hits mostly inhibitors; Q9UBT6; note: potency is the fitted concentration of half-maximal effect; % is set by controls: 0 for no effect and ±100 for the full control effect
Target sequence (Q9UBT6 whole entry, looked up): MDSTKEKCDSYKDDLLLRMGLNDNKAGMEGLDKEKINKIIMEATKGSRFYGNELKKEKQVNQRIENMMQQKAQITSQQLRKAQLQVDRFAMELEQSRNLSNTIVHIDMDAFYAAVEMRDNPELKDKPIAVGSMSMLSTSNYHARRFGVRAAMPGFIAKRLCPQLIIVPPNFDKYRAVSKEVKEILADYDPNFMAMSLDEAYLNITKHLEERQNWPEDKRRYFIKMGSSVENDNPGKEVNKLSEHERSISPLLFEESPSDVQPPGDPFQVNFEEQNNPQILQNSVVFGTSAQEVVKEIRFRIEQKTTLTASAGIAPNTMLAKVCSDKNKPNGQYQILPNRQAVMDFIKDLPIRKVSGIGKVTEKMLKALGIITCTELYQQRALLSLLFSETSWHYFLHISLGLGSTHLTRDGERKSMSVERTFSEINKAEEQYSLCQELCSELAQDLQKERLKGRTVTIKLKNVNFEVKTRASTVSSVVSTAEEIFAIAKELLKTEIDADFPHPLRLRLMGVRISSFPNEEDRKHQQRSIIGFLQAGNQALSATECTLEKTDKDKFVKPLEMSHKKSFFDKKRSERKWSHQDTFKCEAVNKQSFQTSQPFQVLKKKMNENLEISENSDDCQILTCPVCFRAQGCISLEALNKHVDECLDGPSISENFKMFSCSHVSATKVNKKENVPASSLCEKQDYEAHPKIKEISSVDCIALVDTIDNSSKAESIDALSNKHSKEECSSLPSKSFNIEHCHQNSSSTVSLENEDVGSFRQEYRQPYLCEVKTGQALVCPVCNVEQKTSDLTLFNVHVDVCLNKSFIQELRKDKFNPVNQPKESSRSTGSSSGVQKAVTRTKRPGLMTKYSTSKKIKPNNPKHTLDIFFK
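Inhibition of 10 nM Pol kappa is measured by a fluorescent read-out at 0 and 10 min following addition of 50 nM substrate (final), with a 15-min room-temperature compound preincubation.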
WRN helicase inh: inhibitors of human WRN helicase; Q14191; WRN helicase unwinding, fluorescent forked duplex, kinetic; Potency, µM (top dose mostly 114 µM), inactives show at the highest dose activity change, negative = inhibition, usual class: inhibitors; 0.46% of 360,000 active; AID 651768; note: potency is the fitted concentration of half-maximal effect; % is set by controls: 0 for no effect and ±100 for the full control effect; nearly all actives have a fitted effect of over 55% in size
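WRN at 20 nM final was preincubated with compound for 15 min at room temperature; reaction started with 100 nM forked duplex oligonucleotide carrying fluorophore and quencher plus 2 mM ATP (final). Unwinding followed kinetically by red fluorescence (ex 525/em 598 nm).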
GALK inh confirm: confirmation of human galactokinase (GALK) inhibitors; shares compounds with Pol eta inh-1; purified GALK, Kinase-Glo ATP depletion luminescence; Potency, µM (highest dose often 115 µM), for the others: at the top dose activity, negative = inhibition, usual class: inhibitors; 70% of 150 active
Redox cycling: redox cycling activity in phenol red-HRP assay | shares compounds with Pol eta inh-1 | Phenol red-HRP H2O2 redox cycling, absorbance 600 nm | Potency, µM (doses to about 115 µM), inactives show at the top dose activity change, negative = H2O2 signal, most hits filed as inhibitors | 40% of 150 active | AID 2035
HEK293 tox: reduces HEK-293 cell viability in GALK counter-screen; HEK-293 viability, ATP luminescence (CellTiter-Glo), 24/48 h; shares compounds with Pol eta inh-1; AID 2547; Potency, µM (titrated, usually from 46.1 µM), inactives show at the highest dose activity change, negative = cytotoxicity, actives largely listed as inhibitors; 10% of 170 active; note: potency is the fitted concentration of half-maximal effect; % is set by controls: 0 for no effect and ±100 for the full control effect
Pol kappa inh-2: confirmation of human DNA polymerase kappa inhibitors; shares compounds with Pol eta inh-1; purified Pol-kappa, fluorescent strand-displacement substrate; Potency, µM, most hits filed as inhibitors; 76% of 920 active; AID 720501; note: potency is the fitted concentration of half-maximal effect
Pol eta inh-2: Pol eta (human) inhibition, cherry-pick confirmation. Potency, µM, usual class: inhibitors. Pol eta primer extension, TAMRA/BHQ fluorescence, 10 min. 64% of 2,600 active. AID 720502. shares compounds with Pol eta inh-1; note: potency is the fitted concentration of half-maximal effect
* hit, by the source's call; ? = inconclusive; · = not tested or not shown; [ ] = remark or other dose. Calls come from the whole dose curve; as a rule, active = well fitted curve in the direction sought with a large enough effect; inconclusive = small, poorly fitted or top-dose-only effect, or another doubt; inactive = no such curve, though single readings can be large; an effect the other way counts as inactive or inconclusive.

SMILES | Pol iota inh | POLB inh | L3MBTL1 inh | Pol eta inh-1 | Pol kappa inh-1 | WRN helicase inh | Pol eta inh-2 | others
CSC1=NSC2=NC(=O)/C(=C\c3coc4ccccc4c3=O)C(=N)N12 | ? | 25.1µM* | 15.1% | 12.6µM* | ? | 56.2µM* | ?
COc1ccc(-c2nn[nH]n2)cc1OC | 8.5% | -0.1% | · | -5.6% | -4.6% | -22.2% | ·
O=c1cc(-c2ccc(O)cc2)oc2ccc3ccccc3c12 | 39.8µM* | · | 1.3% | ? | -24.2% | -24.2% | · | Pol kappa inh-2=?
O=C(O)CCc1ccc(S(=O)(=O)Nc2cc(C(F)(F)F)ccc2N2CCCC2)cc1 | 25.1µM* | · | ? | 22.4µM* | ? | ? | 60.1* | Pol kappa inh-2=?
COc1ccc(OC)c2c1C(=O)c1ccccc1C2=O | ? | 30.3% | -8.7% | -13.3% | -20.6% | ? | ·
COc1cccc2cc(C(=O)C3=C(O)C(=O)N(CCN4CCOCC4)C3c3cccc(Cl)c3)oc12 (stereo not given) | -20.8% | 2.5% | · | 28.2µM* | -14.1% | -10.9%[11.6 µM] | 16.9*
O=C(COC(=O)Cc1ccc(S(=O)(=O)N2CCOCC2)s1)NCCc1ccccc1 | ? | 22.4µM* | · | 79.4µM* | ? | ? | ?
Cc1ccc(C)c(NC(=O)CCNS(=O)(=O)c2ccc3[nH]c(=O)oc3c2)c1 | -17.4% | 11.2µM* | · | 22.4µM* | 3.5% | -9.8%[11.6 µM] | ?
C=CCNC(=O)Cc1ccc(S(=O)(=O)N2CCOCC2)s1 | 8.7% | · | 1.9% | -9.7% | -11.4% | -3.7% | ·
O=C(N/N=C/c1ccncc1)c1cc([N+](=O)[O-])cc([N+](=O)[O-])c1O | ? | 0.4% | -9.7% | 25.1µM* | -5.2% | -21.0%[57.1 µM] | ?
Cc1cc(NS(=O)(=O)c2ccc(NC(=O)/C=C/c3ccco3)cc2)nc(C)n1 | ? | -0.4% | -16.9% | 28.2µM* | 79.4µM* | ? | 33.8*
CCN(CC)S(=O)(=O)c1cc(C(=O)Nc2cc(C)[nH]n2)ccc1Cl | 10.2% | 7.3% | · | -7.4% | 6.6%[60.1 µM] | -5.1% | ·
COc1ccc(/C(C)=N/N2C(C)CCCC2C)c(OC)c1 (stereo not given) | 118.8% | 23.8% | · | -6.8% | -1.9% | -2.7% | ·
CSc1cccc(CNC(=O)C2CCC(=O)N(CCc3ccccc3)C2)c1 (stereo not given) | · | · | · | -4.3% | · | -8.4% | ·
CCCCOc1ccc(C(=O)Oc2cc(C)[nH]c(=O)c2[N+](=O)[O-])cc1 | 8.6% | 14.9% | · | -9.4% | 1.2% | 0.4% | ·
CC1=CC2(O)OCCN(CCO)C2=CC1=O (stereo not given) | ? | 25.1µM* | ? | ? | ? | -8.0%[11.6 µM] | ?
CCc1oc(C(=O)O)cc1CN(CC)CC | -12.1% | 1.2% | · | 4.3% | -5.2% | -8.3% | ·
COc1cc(CNC2CCCCCCC2)c(Br)cc1OCCO | 5.5% | 0.0% | 2.4% | 0.2% | ? | -1.1% | ·
O=C(O)CCN1CCc2ccccc21 | ? | ? | ? | 17.8µM* | ? | -13.9%[57.1 µM] | ?
CCc1oc(C(=O)O)cc1COC | ? | 22.4µM* | ? | 28.2µM* | -28.8% | -22.4%[57.1 µM] | 30.1*
COc1ccc2cc(C(N)=O)/c(=N\NC(=O)c3ccccc3)oc2c1 | -13.4% | 1.5% | · | 0.0% | -15.9% | -15.1% | ·
COc1ccccc1C(=O)Nc1nc2nc(C)c(Cc3ccccc3)c(=O)n2[nH]1 | 18.3% | -10.7% | · | ? | -22.8% | · | 75.7*
Cc1ccc(C)c(NC(=O)Cn2cnc3c(oc4ccccc43)c2=O)c1 | 29.1% | 34.6% | 1.4% | ? | -2.8% | -7.2% | · | Pol kappa inh-2=67*
O=C(CSc1nnc(Nc2ccccc2F)s1)NC(=O)CN1CCCC1=O | ? | · | ? | 22.4µM* | ? | -25.4% | ? | Pol kappa inh-2=67*
O=C(N/N=C/c1coc2ccccc2c1=O)c1cc(Br)c(O)c(Br)c1 | -7.2% | -13.4% | · | ? | -12.4% | -12.6%[11.6 µM] | ?
SMILES | Pol iota inh | POLB inh | L3MBTL1 inh | Pol eta inh-1 | Pol kappa inh-1 | WRN helicase inh | Pol eta inh-2 | others
COc1ccccc1Nc1c2c(nc3ccc(NC(=O)/C=C/c4cccc(OC)c4OC)cc13)CCCC2 | -14.7% | -22.4% | · | 7.3% | ? | · | · | Pol kappa inh-2=0.844*
O=C(Nc1nnc(-c2ccc(F)cc2)s1)c1ccco1 | 14.7% | 35.1% | · | -13.1% | -2.3% | 0.2% | ·
COC(=O)c1sc(-c2ccc(C(C)(C)C)cc2)cc1NC(=O)c1ccccc1C(=O)O | -19.5% | ? | · | 89.1µM* | 2.0% | 1.8%[11.6 µM] | · | Pol kappa inh-2=?
CCOC(=O)c1c(C)c(-c2ccccc2)n(CC(=O)NC2CCCCC2)c1C | 2.5% | 16.8% | · | -8.5% | 6.1% | · | ·
Cc1cccc(/C=C/C(=O)c2cc(Br)ccc(=O)c2O)c1 | 0.891µM* | ? | · | 31.6µM* | ? | ? | ?
Cc1cc(=O)oc2cc(OCC(=O)OCC(=O)N3CCC(C)CC3)ccc12 | 10.5% | -29.1% | · | 1.9% | -9.1% | -7.0% | ·
O=C(NC1CCCCC1)c1sc(=S)n2c1[nH]c(=O)c1ccccc12 | -24.7% | 17.8µM* | -2.5% | 25.1µM* | -23.4% | 50.1µM* | · | Pol kappa inh-2=?
COc1ccc2nc(Cl)c(C3CC(c4ccco4)=NN3C(=O)CCCC(=O)O)cc2c1 (stereo not given) | 22.4µM* | ? | -13.9% | 35.5µM* | 28.2µM* | 3.1%[11.6 µM] | 75.7*
Cc1nc2n[nH]c(N)c2nc1C | · | · | · | -8.6% | · | 1.2% | ·
